Inconclusive results are not listed. Activity calls are given as the source filed them. The calls were made as follows: active = hit-call score of the fitted dose curve at least 0.9, where 1 is the maximum; inconclusive = response in the unintended direction; inactive = score below 0.9.
What was measured:
[1] = TOX21_p53_BLA_p2_viability: Viability Assessment in the Tox21 HCT-116 p53 Agonism Beta-lactamase Assay, Phase 2 (AID 2283591);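 also: actives lower the ATP signal meaning cytotoxicity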
Procedure, shortened: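 HCT-116 p53-bla cells (4000/well) rested 5 h at 37C, then received compounds in DMSO (217-fold dilution) for 16 h at 37C, 5% CO2. After the CCF4 read, CellTiter-Glo was added; ATP luminescence was read after 30 min at room temperature.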

[2] = target: Cellular tumor antigen p53 (Homo sapiens) (UniProt P04637); experiment: TOX21_p53_BLA_p2_ratio: Tox21 HCT-116 p53 Agonism Beta-lactamase Assay, Ratio, Phase 2 (AID 2283592)
Procedure, shortened: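 First, HCT116 reporter cells settle for 5 h at 37C. Next, DMSO compound solutions are pinned in (217-fold dilution) and left 16 h. Finally, CCF4-AM substrate is loaded 2 h at room temperature and the 460/530 nm ratio read.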

[3] = TOX21_p53_BLA_p3_viability: Viability Assessment in the Tox21 HCT-116 p53 Agonism Beta-lactamase Assay, Phase 3 (AID 2283593);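 also: cells exposed to compound for 16 h before reading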
Procedure, shortened: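 HCT-116 cells (4000/well) rested 5 h at 37C, then got DMSO compounds by pin tool (217-fold dilution) for 16 h at 37C, 5% CO2. After the bla read, CellTiter-Glo was added and luminescence read at 30 min, room temperature.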

[4] = target: Cellular tumor antigen p53 (Homo sapiens) (UniProt P04637); experiment: TOX21_p53_BLA_p3_ratio: Tox21 HCT-116 p53 Agonism Beta-lactamase Assay, Ratio, Phase 3 (AID 2283596)
Procedure, shortened: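 Cells were seeded at 4000/well, rested 5 h at 37C, then dosed with DMSO compound solutions (217-fold dilution) for 16 h. CCF4-AM substrate was loaded for 2 h at room temperature, and the 460/530 nm emission ratio was fitted for gain of signal versus DMSO.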

[5] = target: Cellular tumor antigen p53 (Homo sapiens) (UniProt P04637); experiment: TOX21_p53_BLA_p5_ratio: Tox21 HCT-116 p53 Agonism Beta-lactamase Assay, Ratio, Phase 5 (AID 2283599)
Procedure, shortened: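 HCT-116 cells carrying a p53-inducible beta-lactamase reporter were seeded at 4000 cells/well and dosed after 5 h with compound in DMSO (217-fold dilution). After 16 h at 37C, CCF4-AM substrate was added for 2 h, and the 460/530 nm emission ratio was scored as gain-of-signal versus DMSO.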

[6] = TOX21_p53_BLA_p5_viability: Viability Assessment in the Tox21 HCT-116 p53 Agonism Beta-lactamase Assay, Phase 5 (AID 2283600)
Procedure, shortened: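 Decreased CellTiter-Glo luminescence denotes lost viability. Exposure: 16 h at 37C, 5% CO2, with compounds from DMSO stocks diluted 217-fold in wells of 4000 cells.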

[7] = target: Cellular tumor antigen p53 (Homo sapiens) (UniProt P04637); experiment: TOX21_p53_BLA_p4_ratio: Tox21 HCT-116 p53 Agonism Beta-lactamase Assay, Ratio, Phase 4 (AID 2283601)
Procedure, shortened: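 HCT116 cells carrying an inducible beta-lactamase reporter were plated at 4000 cells/well, rested 5 h, then exposed to compounds in DMSO (217-fold dilution) for 16 h at 37C. CCF4-AM substrate was loaded 2 h at room temperature; 460/530 nm emission ratio scored gain-of-signal versus DMSO.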

[8] = TOX21_TRB_BLA_Antagonist_Followup_viability: Viability Assessment in the Tox21 Thyroid Hormone Receptor beta Antagonism Beta-lactamase (BLA) Follow-Up Assay (AID 2283961)
Procedure, shortened: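 HEK293T cells with GAL4-human TRβ LBD and UAS-bla reporter, 3,000 cells/well in 2% charcoal-stripped FBS medium; 11-point concentrations in triplicate, 18 h at 37C. Viability from ATP by CellTiter-Glo luminescence, 30 min RT, same plates.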

[9] = target: Retinoic acid receptor RXR-alpha (Homo sapiens) (UniProt P19793); experiment: TOX21_TR_RXR_BLA_Antagonist_Followup_ratio: Tox21 Thyroid Hormone Receptor beta Retinoid X Receptor alpha (RXRa) Antagonism Beta-lactamase (BLA) Follow-Up Assay, Ratio (AID 2283972)
Procedure, shortened: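 RXRa-UAS-bla HEK293T cells, 2,500/well in phenol red-free DMEM with 2% charcoal-stripped FBS, 5 h attachment, then compounds (11 concentrations, triplicate) for 16 h at 37C; FRET-B/GCCF4-AM substrate 2 h RT; 460:530 nm ratio, loss of signal vs DMSO.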

[10] = TOX21_TR_RXR_BLA_Antagonist_Followup_viability: Viability Assessment in the Tox21 Thyroid Hormone Receptor beta Retinoid X Receptor alpha (RXRa) Antagonism Beta-lactamase (BLA) Follow-Up Assay (AID 2283979)
Procedure, shortened: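 RXRa-UAS-bla HEK293T cells seeded 2,500/well in phenol red-free DMEM with 2% charcoal-stripped FBS, attached 5 h, then exposed to compounds at 11 concentrations in triplicate for 16 h at 37C/5% CO2. Viability read by CellTiter-Glo ATP luminescence; bidirectional fit versus DMSO.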

Measured: AC50

Chain of Cellular tumor antigen p53 (Homo sapiens) (P04637 whole entry, looked up): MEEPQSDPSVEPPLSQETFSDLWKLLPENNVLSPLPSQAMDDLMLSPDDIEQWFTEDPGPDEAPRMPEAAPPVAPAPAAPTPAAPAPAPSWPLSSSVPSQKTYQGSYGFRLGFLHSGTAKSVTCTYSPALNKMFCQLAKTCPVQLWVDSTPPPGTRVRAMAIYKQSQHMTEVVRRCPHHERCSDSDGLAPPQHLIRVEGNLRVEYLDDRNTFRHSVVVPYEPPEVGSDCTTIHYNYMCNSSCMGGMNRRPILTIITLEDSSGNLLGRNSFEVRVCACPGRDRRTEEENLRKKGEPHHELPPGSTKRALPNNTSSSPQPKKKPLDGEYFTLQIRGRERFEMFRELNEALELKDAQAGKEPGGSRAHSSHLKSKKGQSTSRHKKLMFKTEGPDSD
Chain of Retinoic acid receptor RXR-alpha (Homo sapiens) (P19793 whole entry, looked up): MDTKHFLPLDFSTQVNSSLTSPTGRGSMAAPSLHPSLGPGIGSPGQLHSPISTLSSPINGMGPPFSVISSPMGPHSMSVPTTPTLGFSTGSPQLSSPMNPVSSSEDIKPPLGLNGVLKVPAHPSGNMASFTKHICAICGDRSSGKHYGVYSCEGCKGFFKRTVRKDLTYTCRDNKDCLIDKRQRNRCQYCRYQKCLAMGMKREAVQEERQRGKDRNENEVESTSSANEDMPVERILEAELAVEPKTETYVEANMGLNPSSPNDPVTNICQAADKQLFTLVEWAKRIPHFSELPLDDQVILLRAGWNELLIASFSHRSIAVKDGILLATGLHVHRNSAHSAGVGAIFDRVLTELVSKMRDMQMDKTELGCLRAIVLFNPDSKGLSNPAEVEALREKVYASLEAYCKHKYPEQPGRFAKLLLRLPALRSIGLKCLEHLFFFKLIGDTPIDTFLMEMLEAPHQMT

COc1ccc(-c2ccc3cc(C(=O)O)ccc3c2)cc1C12CC3CC(CC(C3)C1)C2
active: [3] 3.62 µM | [4] 2.12 µM | [5] 6.67 µM
inactive: [1] | [2] | [6] | [7]

CCCCC(C)C(=O)O (stereo unspecified)
inactive: [1] | [2] | [3] | [4] | [5] | [7]

CC(=O)N[C@@H](CS)C(=O)O
inactive: [1] | [2] | [3] | [4] | [5] | [7]

CC1=C(C)C(=O)C(CCCCC#CCCCC#CCO)=C(C)C1=O
inactive: [1] | [2] | [3] | [4] | [5] | [7]

COc1cccc(Br)c1
inactive: [1] | [2] | [3] | [4] | [5] | [7]

O=C(O)Cc1sc(-c2ccccc2)nc1-c1ccc(Cl)cc1
not listed: [8] | [9] | [10]
inactive: all other assays above

Cc1cc(O)c2ccccc2c1O
inactive: [1] | [2] | [3] | [4] | [5] | [7]

CC(=O)OC1CCC(C(C)(C)C)CC1 (stereo unspecified)
inactive: [1] | [2] | [3] | [4] | [5] | [7]

CCCCc1nc(Cl)c(CO)n1Cc1ccc(-c2ccccc2-c2nn[nH]n2)cc1
not listed: [8] | [9] | [10]
inactive: all other assays above

Cc1ccc([N+](=O)[O-])c(N)c1
inactive: [1] | [2] | [3] | [4] | [5] | [7]

CC(=O)c1sc(C)nc1C
inactive: [1] | [2] | [3] | [4] | [5] | [7]

CCCCCCCCCCOc1cc2c(=O)c(C(=O)OCC)c[nH]c2cc1OCC
not listed: [8] | [9] | [10]
inactive: all other assays above

NCCC(O)(P(=O)(O)O)P(=O)(O)O
inactive: [1] | [2] | [3] | [4] | [5] | [7]

CCCCCCCCCCCCCCCC(=O)OC(C)C
inactive: [1] | [2] | [3] | [4] | [5] | [7]

C[C@H](NCCc1ccc(O)cc1)[C@H](O)c1ccc(O)cc1
inactive: [1] | [2] | [3] | [4] | [5] | [7]

CCN(CC)CCC(=O)N1c2ccccc2Sc2ccc(Cl)cc21
inactive: [1] | [2] | [3] | [4] | [5] | [7]

NC[C@@H]1CC[C@@H](N)[C@@H](O[C@H]2[C@H](O)[C@@H](O[C@H]3O[C@H](CO)[C@@H](O)[C@H](N)[C@H]3O)[C@H](N)C[C@@H]2N)O1
not listed: [8] | [9] | [10]
inactive: all other assays above

CCCCCCCCCCCCCCCC(=O)OCC(COC(=O)CCCCCCCCCCCCCCC)OC(=O)CCCCCCCCCCCCCCC
not listed: [8] | [9] | [10]
inactive: all other assays above

CCN(CC)CCNC(=O)c1cc(Cl)c(N)cc1OC
inactive: [1] | [2] | [3] | [4] | [6] | [7]

Cc1c(NC(C)C)c(=O)n(-c2ccccc2)n1C
inactive: [1] | [2] | [3] | [4] | [6] | [7]

NC(=O)c1ncn([C@@H]2O[C@H](CO)[C@@H](O)[C@H]2O)c1N
inactive: [1] | [2] | [3] | [4] | [6] | [7]

COc1ccc2cc1Oc1cc3c(cc1OC)CC[N+](C)(C)[C@H]3Cc1ccc(cc1)Oc1c(OC)c(OC)cc3c1[C@@H](C2)[N+](C)(C)CC3
inactive: [1] | [2] | [3] | [4] | [5] | [7]

N=C(N)c1ccc2cc(OC(=O)c3ccc(N=C(N)N)cc3)ccc2c1
inactive: [1] | [2] | [3] | [4] | [6]

O=C(O)CCC(=O)OC[C@@H](NC(=O)C(Cl)Cl)[C@H](O)c1ccc([N+](=O)[O-])cc1
inactive: [1] | [2] | [3] | [4] | [6]

FC(F)(F)C(Cl)Br (stereo unspecified)
inactive: [1] | [2] | [3] | [4] | [5] | [7]

CCO
inactive: [1] | [2] | [3] | [4] | [6] | [7]

CC1(C)S[C@@H]2[C@H](NC(=O)C(N)c3ccccc3)C(=O)N2[C@H]1C(=O)OC1OC(=O)c2ccccc21 (stereo partly specified)
not listed: [6]
inactive: all other assays above

CCc1nccnc1CC
inactive: [1] | [2] | [3] | [4] | [6] | [7]

CCCC(CCC)C(N)=O
inactive: [1] | [2] | [3] | [4] | [7]

O=C=Nc1cccc(C(F)(F)F)c1
active: [2] 86.2 µM
inactive: [1] | [3] | [4] | [5] | [7]
